The results in this text go back to PubChem BioAssay.

The structures appear in SMILES notation. Calls of active or inactive are those of the source.

Assay [1] deals with PRMT1 (protein arginine N-methyltransferase 1). Nature of the assay: PRMT1 binders on small-molecule microarrays, primary screen, biochemical, small-molecule microarray, 635 nm fluorescence (AID 1088).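 Note: binding of Prmt1 protein to compounds spotted on small-molecule microarray slides.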 As to conditions: small-molecule microarray binding, higher = more signal.
Assay [2] can be described thus: yeast growth modulation, basal conditions, primary screen, YJM789 clinical isolate, OD600, 24 h (AID 1089).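 Note: growth of clinical yeast isolate S. cerevisiae YJM 789 seeded 1000 cells per well; test concentration not given here.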 As to conditions: S. cerevisiae YJM789 growth, higher = more signal, called active from +8 up or from −8 down.
A short description of assay [3]: fission yeast growth modulation, primary screen, strain 972, OD600, 24 h, no modulator (AID 1090).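 Note: basal condition with compound alone and no growth modifier present; test concentration not given here.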 As to conditions: S. pombe 972 growth, higher = more signal, called active from +8 up or from −8 down.
Assay [4] can be described thus: S. cerevisiae growth modulation with rapamycin, primary screen, strain BY4716, OD600, 96 h (AID 1091). Note: test concentration not given here. The conditions noted are these: higher = more signal, called active from +8 up or from −8 down.
In assay [5] the target is Torsin-1A-interacting protein 2 (Homo sapiens) (UniProt Q8NFQ8). Briefly: LULL1 binders on small-molecule microarray, primary screen, cell lysate, human LULL1 lysate, 635/667 nm fluorescence (AID 1092).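 Note: probe is lysate of COS7 cells overexpressing human LULL1; score merges per-feature 667 nm fluorescence with signal-to-noise.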 The conditions noted are these: hLULL1 lysate binding, 635 nm fluorescence, higher = more signal.
Assay [6] in a line: E. coli growth modulation, two-sided OD650, primary screen, E. coli filamentation project, strain DRC41, 24 h (AID 1093).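 Note: MC1000 strain lacking acrAB efflux and sulA so SOS filamentation is blocked; test concentration not given here.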 The conditions noted are these: OD650, 24 h, higher = more signal, called active from +8 up or from −8 down.
Assay [7] can be described thus: small-molecule microarray binders of probe aLefty2, primary screen, biochemical, biotinylated probe, 635/667 nm fluorescence (AID 1094).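 Note: score merges spot fluorescence near 667 nm with spot signal-to-noise ratio.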 As to conditions: higher = more signal.
In assay [8] the test system is Noggin (protein binding on small-molecule microarray). Briefly: Noggin binders on small-molecule microarray, primary screen, biochemical, 635/667 nm fluorescence (AID 1095).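 Note: score merges 667 nm feature fluorescence with signal to noise over triplicate slides.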 As to conditions: 635 nm fluorescence, higher = more signal.
In assay [9] the target is Neurogenic locus notch homolog protein 3 (Homo sapiens) (UniProt Q9UM47). Briefly: NOTCH3 binders on small-molecule microarray, primary screen, biochemical, 635/667 nm fluorescence (AID 1096). As to conditions: NOTCH3 binding, 635 nm fluorescence, higher = more signal.
A short description of assay [10]: small-molecule microarray binders of probe aEGFR, primary screen, biochemical, biotinylated probe, 635/667 nm fluorescence (AID 1097).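 Note: probe is a biotinylated anti-EGFR antibody binding compounds printed on slides; score combines fluorescence near 667 nm and signal to noise of each spot.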 As to conditions: higher = more signal.
Assay [11] deals with Plasmodium falciparum Sir2 (PF13_0152, Sir2A). Nature of the assay: pfSir2 binders on small-molecule microarrays, primary screen, biochemical, small-molecule microarray, 635 nm fluorescence (AID 1098).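 Note: score merges spot fluorescence intensity with its signal-to-noise ratio.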 The conditions noted are these: small-molecule microarray binding, fluorescence 635 nm; higher = more signal.
A short description of assay [12]: small-molecule microarray binders of probe aDKK1, primary screen, biochemical, biotinylated probe, 635/667 nm fluorescence (AID 1099).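 Note: score merges 667nm spot fluorescence with signal to noise across triplicate slides; reference of the scale not given here.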 As to conditions: higher = more signal.
Assay [13] can be described thus: small-molecule microarray binders of probe aCHRDL2, primary screen, biochemical, biotinylated probe, 635/667 nm fluorescence (AID 1100). The conditions noted are these: higher = more signal.
Assay [14] in a line: splicing luciferase reporter signal modulators, primary screen, spliceosome inhibition project, cell-based, HEK293, splice +/- reporter (AID 1101).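 Note: HEK293 cells carrying a splicing-competent luciferase reporter gene; test concentration not given here.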 The conditions noted are these: luminescence, 24 h, higher = more signal, called active from +8 up or from −8 down.
In assay [15] the target is Fibroblast growth factor 10 (Homo sapiens) (UniProt O15520). Briefly: FGF10 binders on small-molecule microarrays, primary screen, biochemical, small-molecule microarray, 635 nm fluorescence (AID 1102). As to conditions: FGF10 binding, fluorescence 635 nm, higher = more signal.
The test system of assay [16] is glycogen synthase kinase-3 (GSK3A per assay name; protocol says GSK3B). Nature of the assay: GSK3 binders on small-molecule microarrays, primary screen, biochemical, small-molecule microarray, 635 nm fluorescence, GSK3A (AID 1103). Note: the record names both GSK3A and GSK3B. The conditions noted are these: small-molecule microarray binding, fluorescence 635 nm; higher = more signal.
The target of assay [17] is Epidermal growth factor receptor (Homo sapiens) (UniProt P00533). Briefly: EGFR binders on small-molecule microarrays, primary screen, biochemical, small-molecule microarray, 635 nm fluorescence (AID 1104).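 Note: score merges 667 nm emission intensity with spot signal to noise over triplicate slides.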 The conditions noted are these: EGFR binding, higher = more signal.
Assay [18] addresses Follistatin-related protein 3 (Homo sapiens) (UniProt O95633). Briefly: FSTL3 binders on small-molecule microarrays, primary screen, biochemical, small-molecule microarray, 635 nm fluorescence (AID 1105).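 Note: score merges emission near 667 nm and signal to noise per printed spot across three slides.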 The conditions noted are these: FSTL3 binding, higher = more signal.
The target in assay [19] is Dickkopf-related protein 1 (Homo sapiens) (UniProt O94907). Nature of the assay: DKK1 binders on small-molecule microarrays, primary screen, biochemical, small-molecule microarray, 635 nm fluorescence scan (AID 1106).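 Note: score merges emission near 667 nm with signal to noise over three replicate slides.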 The conditions noted are these: DKK1 binding, higher = more signal.
For assay [20], the system named is Inhibin beta A chain (activin A). Nature of the assay: INHBA (activin A) binders on microarrays, primary screen, biochemical, small-molecule microarray, 635 nm fluorescence scan (AID 1107).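 Note: mouse activin A protein probed at 4.33 µg/mL on printed slides; score merges bound-protein fluorescence near 667 nm with spot signal-to-noise.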 The conditions noted are these: small-molecule microarray binding, higher = more signal.

Chain of Neurogenic locus notch homolog protein 3 (Homo sapiens) (Q9UM47 whole entry, looked up): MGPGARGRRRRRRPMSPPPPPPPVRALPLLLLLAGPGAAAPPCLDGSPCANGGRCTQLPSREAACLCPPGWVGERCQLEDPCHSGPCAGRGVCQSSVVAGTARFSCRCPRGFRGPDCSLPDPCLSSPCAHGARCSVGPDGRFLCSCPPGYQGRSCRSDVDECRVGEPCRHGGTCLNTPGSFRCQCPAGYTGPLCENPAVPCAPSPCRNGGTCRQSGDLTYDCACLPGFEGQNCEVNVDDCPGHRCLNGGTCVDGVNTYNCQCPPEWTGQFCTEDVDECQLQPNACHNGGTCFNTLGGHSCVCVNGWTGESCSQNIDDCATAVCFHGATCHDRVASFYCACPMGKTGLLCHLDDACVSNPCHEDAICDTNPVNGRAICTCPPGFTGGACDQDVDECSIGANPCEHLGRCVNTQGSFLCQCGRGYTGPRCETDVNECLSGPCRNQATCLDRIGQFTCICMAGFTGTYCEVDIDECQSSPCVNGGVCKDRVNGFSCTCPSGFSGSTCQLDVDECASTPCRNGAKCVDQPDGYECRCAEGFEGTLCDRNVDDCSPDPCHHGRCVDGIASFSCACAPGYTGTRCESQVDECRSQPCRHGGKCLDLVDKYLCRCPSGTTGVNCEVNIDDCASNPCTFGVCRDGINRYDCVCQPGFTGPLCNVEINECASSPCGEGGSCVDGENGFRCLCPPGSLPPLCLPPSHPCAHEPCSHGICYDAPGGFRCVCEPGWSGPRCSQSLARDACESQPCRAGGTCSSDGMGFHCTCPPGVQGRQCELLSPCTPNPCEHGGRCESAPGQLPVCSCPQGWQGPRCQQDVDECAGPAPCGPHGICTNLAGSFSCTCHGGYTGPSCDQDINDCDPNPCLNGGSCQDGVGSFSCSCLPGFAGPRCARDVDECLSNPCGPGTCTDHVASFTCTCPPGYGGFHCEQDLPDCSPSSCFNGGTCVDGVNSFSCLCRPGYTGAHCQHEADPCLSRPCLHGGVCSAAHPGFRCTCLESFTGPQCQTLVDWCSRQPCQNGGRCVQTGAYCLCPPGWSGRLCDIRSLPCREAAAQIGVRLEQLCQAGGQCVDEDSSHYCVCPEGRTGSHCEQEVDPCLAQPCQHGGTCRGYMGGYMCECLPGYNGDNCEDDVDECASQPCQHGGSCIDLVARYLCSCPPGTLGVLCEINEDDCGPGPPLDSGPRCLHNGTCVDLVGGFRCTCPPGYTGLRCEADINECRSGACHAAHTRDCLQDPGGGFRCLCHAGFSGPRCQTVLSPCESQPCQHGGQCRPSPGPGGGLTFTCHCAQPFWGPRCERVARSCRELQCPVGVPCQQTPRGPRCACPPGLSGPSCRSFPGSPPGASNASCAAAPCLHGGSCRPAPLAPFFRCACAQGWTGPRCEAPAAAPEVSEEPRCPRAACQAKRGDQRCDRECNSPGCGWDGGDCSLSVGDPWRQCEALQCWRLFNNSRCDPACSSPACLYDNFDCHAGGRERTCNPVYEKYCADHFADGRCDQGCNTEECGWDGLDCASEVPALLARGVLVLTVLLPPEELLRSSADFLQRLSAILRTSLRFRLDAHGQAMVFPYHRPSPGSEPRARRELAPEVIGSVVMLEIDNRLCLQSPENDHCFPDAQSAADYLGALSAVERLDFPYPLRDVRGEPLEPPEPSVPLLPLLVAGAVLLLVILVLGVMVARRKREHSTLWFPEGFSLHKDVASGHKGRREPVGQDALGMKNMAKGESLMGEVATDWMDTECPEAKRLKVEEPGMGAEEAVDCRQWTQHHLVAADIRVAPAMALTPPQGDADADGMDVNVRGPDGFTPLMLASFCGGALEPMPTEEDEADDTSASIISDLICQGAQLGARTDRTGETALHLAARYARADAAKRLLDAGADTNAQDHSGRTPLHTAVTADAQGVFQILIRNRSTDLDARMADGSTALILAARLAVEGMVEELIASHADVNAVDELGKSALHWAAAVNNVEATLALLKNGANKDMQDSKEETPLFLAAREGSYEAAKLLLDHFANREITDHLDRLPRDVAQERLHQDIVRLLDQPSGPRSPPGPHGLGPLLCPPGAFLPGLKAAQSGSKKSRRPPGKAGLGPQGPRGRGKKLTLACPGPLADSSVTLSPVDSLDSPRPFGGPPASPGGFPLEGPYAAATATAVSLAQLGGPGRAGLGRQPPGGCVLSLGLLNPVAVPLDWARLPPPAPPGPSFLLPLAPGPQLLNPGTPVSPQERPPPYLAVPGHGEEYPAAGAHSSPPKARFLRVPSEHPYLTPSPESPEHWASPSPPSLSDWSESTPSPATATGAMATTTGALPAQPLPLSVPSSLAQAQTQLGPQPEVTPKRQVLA
Chain of Follistatin-related protein 3 (Homo sapiens) (O95633 whole entry, looked up): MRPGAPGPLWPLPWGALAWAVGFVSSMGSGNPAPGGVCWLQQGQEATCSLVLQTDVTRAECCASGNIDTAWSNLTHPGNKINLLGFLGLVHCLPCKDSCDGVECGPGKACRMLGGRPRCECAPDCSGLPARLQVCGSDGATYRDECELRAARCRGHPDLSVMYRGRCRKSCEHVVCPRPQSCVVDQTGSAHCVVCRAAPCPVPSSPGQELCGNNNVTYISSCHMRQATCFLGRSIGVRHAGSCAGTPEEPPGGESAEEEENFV
Chain of Torsin-1A-interacting protein 2 (Homo sapiens) (Q8NFQ8 whole entry, looked up): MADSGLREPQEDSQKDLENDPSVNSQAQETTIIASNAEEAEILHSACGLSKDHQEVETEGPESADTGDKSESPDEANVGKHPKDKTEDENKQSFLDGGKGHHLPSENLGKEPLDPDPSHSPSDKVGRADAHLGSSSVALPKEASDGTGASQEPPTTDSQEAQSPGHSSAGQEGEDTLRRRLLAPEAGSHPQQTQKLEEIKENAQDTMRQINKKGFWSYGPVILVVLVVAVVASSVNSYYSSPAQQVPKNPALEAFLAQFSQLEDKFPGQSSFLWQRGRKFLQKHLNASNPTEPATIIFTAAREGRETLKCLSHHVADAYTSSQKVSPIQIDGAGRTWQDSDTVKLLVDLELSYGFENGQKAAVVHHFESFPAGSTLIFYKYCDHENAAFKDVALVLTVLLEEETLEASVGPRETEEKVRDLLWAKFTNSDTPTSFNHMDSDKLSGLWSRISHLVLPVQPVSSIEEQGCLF
Chain of Fibroblast growth factor 10 (Homo sapiens) (O15520 whole entry, looked up): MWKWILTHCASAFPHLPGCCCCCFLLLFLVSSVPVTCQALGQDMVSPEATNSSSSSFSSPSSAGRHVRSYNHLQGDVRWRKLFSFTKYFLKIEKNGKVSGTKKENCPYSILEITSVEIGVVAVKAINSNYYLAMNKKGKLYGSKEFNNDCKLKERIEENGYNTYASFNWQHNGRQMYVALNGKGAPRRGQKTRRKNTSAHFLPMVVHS
Chain of Dickkopf-related protein 1 (Homo sapiens) (O94907 whole entry, looked up): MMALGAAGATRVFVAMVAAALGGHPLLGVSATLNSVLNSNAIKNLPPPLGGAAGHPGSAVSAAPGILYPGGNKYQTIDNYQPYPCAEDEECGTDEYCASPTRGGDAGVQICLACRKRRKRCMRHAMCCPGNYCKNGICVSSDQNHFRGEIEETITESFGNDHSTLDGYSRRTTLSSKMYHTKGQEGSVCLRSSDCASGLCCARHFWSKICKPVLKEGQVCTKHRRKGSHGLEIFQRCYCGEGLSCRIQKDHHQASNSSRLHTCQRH
Chain of Epidermal growth factor receptor (Homo sapiens) (P00533 whole entry, looked up): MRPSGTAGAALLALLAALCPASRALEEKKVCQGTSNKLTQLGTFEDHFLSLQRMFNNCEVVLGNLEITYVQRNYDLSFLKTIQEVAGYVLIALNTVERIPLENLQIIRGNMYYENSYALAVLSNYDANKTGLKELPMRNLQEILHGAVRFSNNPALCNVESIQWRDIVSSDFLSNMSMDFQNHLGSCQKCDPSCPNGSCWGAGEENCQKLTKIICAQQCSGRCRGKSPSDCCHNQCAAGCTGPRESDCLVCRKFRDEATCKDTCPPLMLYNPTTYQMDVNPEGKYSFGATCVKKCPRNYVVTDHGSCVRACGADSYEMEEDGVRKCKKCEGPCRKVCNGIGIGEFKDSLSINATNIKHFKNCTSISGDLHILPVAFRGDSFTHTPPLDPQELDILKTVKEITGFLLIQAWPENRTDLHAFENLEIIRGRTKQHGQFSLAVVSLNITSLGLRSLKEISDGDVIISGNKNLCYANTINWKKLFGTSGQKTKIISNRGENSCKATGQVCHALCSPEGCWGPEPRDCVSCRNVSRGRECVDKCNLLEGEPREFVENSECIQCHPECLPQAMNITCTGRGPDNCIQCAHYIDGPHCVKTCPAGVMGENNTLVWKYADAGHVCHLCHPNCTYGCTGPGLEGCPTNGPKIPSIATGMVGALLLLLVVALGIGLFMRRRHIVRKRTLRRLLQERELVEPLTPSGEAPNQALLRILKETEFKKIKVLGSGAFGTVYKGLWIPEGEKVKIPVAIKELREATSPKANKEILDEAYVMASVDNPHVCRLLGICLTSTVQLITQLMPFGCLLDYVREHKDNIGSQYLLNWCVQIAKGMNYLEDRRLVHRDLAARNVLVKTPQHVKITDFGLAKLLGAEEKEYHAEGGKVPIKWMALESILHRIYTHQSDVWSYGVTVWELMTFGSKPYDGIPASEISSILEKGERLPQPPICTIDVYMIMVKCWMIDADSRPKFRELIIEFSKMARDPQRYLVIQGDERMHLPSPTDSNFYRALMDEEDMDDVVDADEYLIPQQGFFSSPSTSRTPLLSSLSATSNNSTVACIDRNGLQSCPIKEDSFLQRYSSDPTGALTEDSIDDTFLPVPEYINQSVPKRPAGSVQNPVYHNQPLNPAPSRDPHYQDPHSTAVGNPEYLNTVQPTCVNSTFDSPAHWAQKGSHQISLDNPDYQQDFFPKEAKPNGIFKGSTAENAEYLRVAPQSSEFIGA

`C=CC[C@@]1(C(=O)NCc2ccccc2)N=C(c2ccc(OCCCO)cc2)O[C@@H]1c1ccccc1CN=[N+]=[N-]`: the composite z-score in [1] is 0.985; in assay [5], 3.17; in assay [7] it was 0.418; in assay [8] it was 0.0824; in assay [9], 0.901; in assay [10], 0.0149. Besides, the composite z-score was 1.1 in assay [11]; 0.9 in assay [12]; 0.953 in [13]; 1.15 in assay [15]; 0.0389 in [16]; -0.282 in [17]. Besides, the results for the composite z-score in [18], in assay [19] and in assay [20] were 0.849, 0.0805 and 0.835, respectively. In addition, the z-score in assay [2] was 0.371 (inactive); in assay [3], 1.68 (inactive); in assay [4], 4.84 (inactive); in [6] it was -0.759 (inactive); in assay [14], 0.147 (inactive).

With `[N-]=[N+]=NCc1ccccc1[C@@H]1OC(c2ccc(OCCCO)cc2)=N[C@]1(Cc1ccccc1N=[N+]=[N-])C(N)=O`, the composite z-score in [1] came to 1.55; in assay [5], 3.29; in assay [7], 0.361; in assay [8], 0.37; in assay [9], 1.04; in [10], 0.171. Also, the composite z-score in assay [11] was 1.48; in assay [12] it was 0.367; in assay [13] it was 1.16; in assay [15], 1.38; in [16], 1.27; in assay [17] it was -0.0099. The figures for the composite z-score in assay [18], in assay [19] and in assay [20] were 0.995, 0.259 and 1.06, respectively. For the same compound, the z-score in [2] was -0.0556 (inactive); in assay [3], -1.33 (inactive); in [4] it was -0.91 (inactive); in assay [6] it was 0.43 (inactive); in assay [14], 0.352 (inactive).

Regarding `Cc1ccc(N2C(=O)c3ccccc3[C@](C)(C(=O)NCCN3CCOCC3)[C@@H]2c2ccc(CO)cc2)nc1`, the composite z-score in assay [1] was -0.405; in assay [5], 1.04; in [7] it was 0.0216; in [8], -1.02; in [9] it was -1.74; in assay [10] it was -0.312. For the same compound, the composite z-score is 0.0614 in [11]; 0.0511 in [12]; 0.858 in assay [13]; -1.01 in assay [15]; -1.73 in assay [16]; -1.41 in assay [17]. For the same compound, the composite z-score was -1.74 in assay [18], -0.979 in [19] and -0.472 in [20]. For the same compound, the z-score in assay [2] was 0.0623 (inactive); in assay [3] it was -0.822 (inactive); in assay [4] it was -0.324 (inactive); in assay [6] it was -1.4 (inactive); in assay [14], 0.219 (inactive).

For `O=C1O[C@H](c2ccccc2)[C@H](c2ccccc2)N2[C@H]1[C@@H](C(=O)N1CCCCCCC1)[C@]1(C(=O)Nc3ccc(C#CC4=CCCCC4)cc31)[C@H]2c1ccc(O)cc1`, the composite z-score in assay [1] turned out to be 1.56; in assay [5], 5.19; in [7], 1.91; in [8] it was 2.3; in assay [9], 1.02; in assay [10], 1.47. Besides, the composite z-score in assay [11] worked out at 2.14; in assay [12], 3.14; in assay [13], 1.72; in [15], 1.67; in [16], 1.5; in assay [17], 2.04. Also, the composite z-score turned out to be 1.69 in [18], 2.71 in assay [19] and 2.04 in assay [20]. Moreover, the z-score was -0.177 (inactive) in assay [2]; 0.218 (inactive) in assay [3]; 0.791 (inactive) in assay [4]; 1.26 (inactive) in assay [6]; -0.944 (inactive) in assay [14].

On to `CCOC(=O)C1=C[C@@H](C(C)(C)C)N(S(=O)(=O)c2ccc(C)cc2)[C@H]1c1ccc(Cl)c(Cl)c1`, for which the composite z-score amounted to 1.46 in assay [1]; 2.68 in [5]; 0.201 in assay [7]; 0.346 in assay [8]; 1.09 in [9]; 0.239 in assay [10]. The composite z-score in [11] came to 1.1; in assay [12], 0.665; in assay [13], 0.827; in assay [15], 0.733; in [16], 1.3; in assay [17] it was 0.481. Further, the composite z-score is 0.924 in assay [18], 0.023 in assay [19] and 0.326 in assay [20]. Besides, the z-score in assay [2] is 0.771 (inactive); in assay [3] it was 1.71 (inactive); in assay [4] it was 2.44 (inactive); in assay [6] it was -0.875 (inactive); in [14], 0.425 (inactive).

For the compound `NC(=O)NCC#Cc1ccc2c(c1)[C@]1(C(=O)N2)[C@H](C(=O)NC[C@H](O)c2ccccc2)[C@H]2C(=O)O[C@H](c3ccccc3)[C@H](c3ccccc3)N2[C@@H]1c1ccccc1OCCO`, the composite z-score in assay [1] was 1.53; in assay [5] it was 2.35; in assay [7] it was -0.186; in assay [8] it was 0.307; in assay [9] it was 0.927; in [10], -0.167. The composite z-score in [11] was 1.3; in assay [12], -0.0611; in assay [13], 0.729; in [15], 0.588; in assay [16], -0.425; in [17], 0.143. The results for the composite z-score in assay [18], in assay [19] and in assay [20] were -0.0845, -1.04 and 0.286, respectively. Moreover, the z-score in [2] is 1.41 (inactive); in [3], -0.133 (inactive); in assay [4], 2.44 (inactive); in assay [6], 2.02 (inactive); in [14], -0.416 (inactive).

As for `C=CCN1Cc2ccccc2C[C@@]2(COC(c3ccc(OCCCO)cc3)=N2)C1=O`, the composite z-score is 1.5 in [1]; 2.3 in assay [5]; 0.247 in assay [7]; 0.34 in [8]; 0.454 in [9]; 0.052 in [10]. The composite z-score in assay [11] came out at 1.03; in [12], 1.02; in assay [13] it was 1.15; in [15], 0.489; in assay [16], 0.597; in assay [17], 0.437. In addition, the composite z-score was found to be 0.68 in assay [18], 0.644 in assay [19] and 1.59 in assay [20]. For the same compound, the z-score in assay [2] is -0.915 (inactive); in assay [3] it was -4.77 (inactive); in assay [4], 0.817 (inactive); in assay [6] it was 1.42 (inactive); in assay [14] it was -1.13 (inactive).

Consider `NC(=O)[C@@]1(CCS(=O)(=O)c2ccccc2)N=C(c2ccc(OCCCO)cc2)O[C@H]1c1ccccc1`, for which the composite z-score in [1] was 1.54; in [5] it was 3.6; in assay [7], -0.046; in assay [8] it was -0.316; in [9], 0.667; in assay [10] it was -0.0703. The composite z-score is 1.28 in [11]; 0.518 in [12]; 0.7 in assay [13]; 1.08 in assay [15]; 0.953 in assay [16]; -0.151 in assay [17]. In addition, the composite z-score was -0.437 in [18], 0.015 in [19] and 0.564 in assay [20]. Moreover, the z-score is -0.0366 (inactive) in assay [2]; -1.58 (inactive) in assay [3]; -0.918 (inactive) in assay [4]; 0.515 (inactive) in assay [6]; -0.675 (inactive) in assay [14].

As to `O=C1c2ccccc2[C@](Cc2ccccc2I)(C(=O)O)[C@H](c2ccc(CO)cc2)N1Cc1ccccc1C(F)(F)F`, the composite z-score in assay [1] was 1.12; in assay [5], 3.14; in [7] it was -0.243; in assay [8], 0.033; in [9], 0.263; in [10], -0.379. Besides, the composite z-score is 0.674 in assay [11]; -0.483 in [12]; -0.388 in assay [13]; -0.414 in assay [15]; 0.464 in assay [16]; -0.709 in [17]. Moreover, the composite z-score in assay [18] was 0.19; in assay [19] it was -0.376; in assay [20], 0.353. Further, the z-score in assay [2] is 0.817 (inactive); in assay [3], 0.0662 (inactive); in assay [4], 0.0262 (inactive); in assay [6], -0.255 (inactive); in [14] it was 0.185 (inactive).
